Measured values published in PubChem BioAssay AID1631 (National Center for Advancing Translational Sciences (NCATS), 2009).
Among all 260,000 compounds or so, about 890 (0.34%) were called active. Inconclusive results (about 1%) are left out. Calls follow the shape of the dose curve; as a rule, active = well fitted activation curve with a large enough effect; inconclusive = small, poorly fitted or top-dose-only effect; inactive = no such curve, though single readings can be large or run the other way. What follows is part of a selection rich in actives, with near analogues and random picks from the rest.

target: Pyruvate kinase PKM (Homo sapiens) (UniProt P14618); test: qHTS Assay for Activators of Human Muscle isoform 2 Pyruvate Kinase; conditions: purified PKM2, Kinase-Glo ATP luminescence; Potency: activation; series mostly up to 57.5 µM; activation: at the top concentration; also: nearly all actives have a fitted effect of over 55% in size
Sequence (P14618 whole entry, looked up, canonical isoform): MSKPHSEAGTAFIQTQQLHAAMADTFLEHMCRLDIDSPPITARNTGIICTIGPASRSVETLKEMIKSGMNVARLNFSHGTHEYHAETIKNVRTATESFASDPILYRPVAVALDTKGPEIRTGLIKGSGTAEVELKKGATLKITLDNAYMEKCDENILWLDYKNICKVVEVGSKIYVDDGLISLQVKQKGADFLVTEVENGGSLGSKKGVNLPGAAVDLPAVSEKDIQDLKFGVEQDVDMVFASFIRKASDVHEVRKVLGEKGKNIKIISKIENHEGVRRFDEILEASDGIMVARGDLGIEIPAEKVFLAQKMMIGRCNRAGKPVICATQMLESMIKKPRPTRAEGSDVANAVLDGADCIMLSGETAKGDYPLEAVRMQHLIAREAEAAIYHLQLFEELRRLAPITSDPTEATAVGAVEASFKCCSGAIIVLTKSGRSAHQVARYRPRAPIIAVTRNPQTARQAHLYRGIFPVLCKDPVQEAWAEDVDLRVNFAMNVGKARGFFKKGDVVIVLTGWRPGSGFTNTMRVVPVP
Summary of the method: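 Kinase-Glo luminescence reports ATP generated from ADP (0.1 mM) and PEP (0.5 mM) by purified hPK-M2 after 1 h at room temperature, pH 7.2 imidazole buffer; intermediate enzyme activity allows detecting inhibitors and activators.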
% is scaled to controls: 0 for no effect and ±100 for the full control effect; potency is read from the fitted curve at half-maximal effect.

Row | SMILES | activation | Potency
1 | CC/C(O)=N\S(=O)(=O)c1ccc(N=NN(C)C)cc1 | 8.76% (inactive) | 
2 | O=C(Nc1nc2ccc([N+](=O)[O-])cc2s1)c1ccc(S(=O)(=O)N2CCCc3ccccc32)cc1 | 1.34% (inactive) | 
3 | Cc1ccc(NS(=O)(=O)c2cc3c(cc2C)NC(=O)CO3)cc1 |  | 5.62 µM (active)
4 | CC(=O)c1ccc(N2CCN(C(=O)c3ccc4nc[nH]c4c3)CC2)cc1 | -5.96% (inactive) | 
5 | CCOC(=O)c1csc(CCNC(=O)c2oc3c(Cl)cc(C)cc3c2C)n1 | 0.455% (inactive) | 
6 | COc1ccc(Nc2ncnc3ccc(Br)cc23)c(OC)c1 | 0.748% (inactive) | 
7 | O=C(Nc1cccc(-n2cnnn2)c1)c1cccnc1 | -9.49% (inactive) | 
8 | CCCn1c(C2CCCN2c2nc(-c3ccc(C)cc3)cs2)nc2cc(Cl)c(N3CCCCC3)cc21 (stereo not drawn) | 1.71% (inactive) | 
9 | O=C(NCc1ccco1)c1cccn2c(=O)c3c4c(sc3nc12)CCCC4 |  | 25.1 µM (active)
10 | O=C(c1ccccc1)N1CCN(C(=O)c2cc3nc(-c4ccccc4)cc(C(F)(F)F)n3n2)CC1 | 0.418% (inactive) | 
11 | CCn1c(=O)c(=O)n(CC)c2cc(S(=O)(=O)N3CCc4ccccc43)ccc21 | 9.29% (inactive) | 
12 | COC(=O)c1[nH]c2cccc(C)c2c1NC(=O)CN1CCCc2ccccc21 | 1.83% (inactive) | 
13 | O=C(Nc1cccc(C(F)(F)F)c1)c1cnccn1 | -0.998% (inactive) | 
14 | CC(C)NS(=O)(=O)c1ccc(OCC(=O)NC2CCCCCC2)cc1 | 0.476% (inactive) | 
15 | CCOc1cc(-c2cc(-c3ccc(NC(C)=O)cc3)nc(N)c2C#N)ccc1O | -4.71% (inactive) | 
16 | S=C(Nc1ccc(Br)cc1)NC1CCN(Cc2ccccc2)CC1 | -1.18% (inactive) | 
17 | O=C(Cc1ccc(Cl)c(Cl)c1)Nc1ccc(SC(F)F)cc1 | 2.17% (inactive) | 
18 | C/C=C\C=C\C(=O)N1CC2(CC(c3cccc(NC(=O)/C(C)=C\C)c3)=NO2)C[C@H]1C(N)=O (stereo partly drawn) |  | 3.55 µM (active)
19 | CCCC(C(=O)NC1CCCC1)N(C(=O)Cn1nnc(-c2ccc(C)o2)n1)c1cccc(O)c1 (stereo not drawn) | 2.14% (inactive) | 
20 | O=C(NCC(=O)N1CCN(c2ncc(C(F)(F)F)cc2Cl)CC1)c1ccc(Br)o1 | -0.619% (inactive) | 
21 | CCOC(=O)C1(CCOc2ccccc2)CCN(Cc2ccc(C#CCCO)cc2)CC1 | 0.498% (inactive) | 
22 | FC(F)(F)c1cccc(Nc2ncnc3ccccc23)c1 | 2.31% (inactive) | 
23 | CCc1ccc(CNC(=O)C2CCN(c3nnc(C)c4c(C)n(-c5ccc(C)cc5)nc34)CC2)cc1 | -0.982% [at 0.46 µM, 0% is enzyme alone, no compound] (inactive) | 
24 | CC(=O)c1cc(C#N)c(SCC(=O)Nc2nccs2)nc1C |  | 1 µM (active)
25 | CSc1ccc(S(=O)(=O)Nc2cccc(F)c2)cc1 | 16.7% (inactive) | 
26 | Cc1ccc(C)c(S(=O)(=O)Nc2cccc(-n3cnnn3)c2)c1 |  | 14.1 µM (active)

Row | SMILES | activation | Potency
27 | Cc1nc(SCC(=O)N2CC(=O)Nc3ccccc32)c2c(C)c(C)sc2n1 |  | 12.6 µM (active)
28 | Cc1cc(C)n(C(=O)c2ccc(S(=O)(=O)N3CCCC3)cc2)n1 | 0.764% (inactive) | 
29 | COc1ccc(C(=O)CC(=O)c2ccc(C)cc2)c(O)c1 | 2.2% (inactive) | 
30 | CC(C)c1ccc(NC2CCCN(C(=O)c3ccncc3)C2)cc1 (stereo not drawn) | 4.09% (inactive) | 
31 | O=C(O)c1cccc2c1C(=O)N(C1CCCC1)C2 | 0.131% (inactive) | 
32 | COc1ccc(N(C(=O)c2snc(C(N)=O)c2N)C(C(=O)NC2CCCC2)c2ccc(C)o2)c(OC)c1 (stereo not drawn) | -4.98% (inactive) | 
33 | C=CCn1c(SCc2csc(C)n2)nc2scc(-c3ccc(C)o3)c2c1=O |  | 10 µM (active)
34 | COc1ccccc1CN1CCN(C(c2ccccc2)c2ccccc2)CC1 | -7.24% (inactive) | 
35 | Cc1cc(S(=O)(=O)NCc2ccccn2)c(Cl)cc1Cl | -2.1% [at 11.5 µM, 0% is enzyme alone, no compound] (inactive) | 
36 | Cc1ccc(S(=O)(=O)NC2CCCCCC2)cc1C(N)=O | 6.43% (inactive) | 
37 | Cc1nc(SCC(=O)Nc2cc(C)on2)c2c(C)c(C)sc2n1 | 10.7% (inactive) | 
38 | Nc1c(Cl)cc(-c2csc(N3CCCC3c3nc4cc(Cl)c(Cl)cc4n3CCOCCO)n2)cc1Cl (stereo not drawn) | 0.478% (inactive) | 
39 | COc1ccccc1-c1nnc(SCC(=O)Nc2cc(C)on2)o1 | 29.6% (inactive) | 
40 | COc1ccccc1CCNS(=O)(=O)c1cn(C)nc1C | -9.14% (inactive) | 
41 | CC(=O)c1cc(C#N)c(SCC(=O)C(C)(C)C)nc1C | -4% (inactive) | 
42 | COc1cccc(Nc2nnc(SCC(=O)N3CC(=O)Nc4ccccc43)s2)c1 | -4.51% (inactive) | 
43 | CN(C)N=Nc1ccc2nc[nH]c2c1 |  | 10 µM (active)
44 | CC1CCCCC1NC(=O)CCS(=O)(=O)c1ccc2c(c1)NC(=O)CO2 (stereo not drawn) | 0.549% [at 0.46 µM, 0% is enzyme alone, no compound] (inactive) | 
45 | COc1ccc(C2CC(c3ccc([N+](=O)[O-])cc3)=NN2C(C)=O)cc1 (stereo not drawn) |  | 12.6 µM (active)
46 | CCS(=O)(=O)Nc1ccc(C2=NN(C(C)=O)C(c3cccs3)C2)cc1 (stereo not drawn) |  | 4.47 µM (active)
47 | CCOC(=O)c1cc(C(=O)Nc2ccc(S(=O)(=O)Nc3ccc(OC)cc3)cc2)nn1C | -2.09% (inactive) | 
48 | COc1ccc(NC(=O)CSc2nc3ccccc3c(=O)n2C)cc1 | 1.41% (inactive) | 
49 | O=[N+]([O-])c1ccc2c(c1)Nc1nc3ccccc3nc1N2 | -7.96% (inactive) | 
50 | COc1ccccc1N1CCN(C(=O)CCS(=O)(=O)c2ccc3c(c2)NC(=O)C(C)S3)CC1 (stereo not drawn) | -0.108% (inactive) | 
51 | CC(C)(C)NC(=O)Cn1nnc(-c2ccccc2Cl)n1 | 7.5% (inactive) | 
52 | CN(CC1CCCO1)S(=O)(=O)c1ccc(C(=O)Nc2ccc([N+](=O)[O-])cc2)cc1 (stereo not drawn) | 0.137% (inactive) | 

Row | SMILES | activation | Potency
53 | CCOc1cc(/C=C(\C#N)c2nc(-c3cccs3)c(NC(C)=O)s2)ccc1O | 0.455% (inactive) | 
54 | COC(=O)c1ccccc1NC(=O)C1CCN(C(=O)N2CCOc3ccccc32)CC1 | -2.9% (inactive) | 
55 | CC/C=C/C(=O)N1CC2(CC(c3cccc(NC(=O)CC)c3)=NO2)C[C@H]1C(N)=O (stereo partly drawn) | 26.5% (inactive) | 
56 | O=C(NC(=S)Nc1ccc(Cl)cc1Cl)C1CC1 | 0.937% (inactive) | 
57 | NS(=O)(=O)c1cccc(NC(=O)CN2CCCc3ccccc32)c1 | 0.49% (inactive) | 
58 | COc1ccc(-n2cc(-c3ccccc3)c3c(=S)nc[nH]c32)cc1 | -7.56% [at 0.46 µM, 0% is enzyme alone, no compound] (inactive) | 
59 | O=C(CC1C(=O)NCCN1C(=O)c1ccc([N+](=O)[O-])cc1)Nc1cccc(Cl)c1 (stereo not drawn) | 4.48% (inactive) | 
60 | CCN(C(=O)COc1ccc(C(=O)c2ccccc2)cc1)c1ccccc1 | -0.0123% (inactive) | 
61 | O=C(CNC(=O)c1ccc(F)cc1)c1ccccc1 | 0.121% [at 11.5 µM, 0% is enzyme alone, no compound] (inactive) | 
62 | CC[C@]1(c2ccccc2OC)C(=O)N(C(=O)OC)N1C(=O)OC | 3.59% (inactive) | 
63 | COc1cc(/C=N\Nc2nc(-c3cccs3)c(NC(C)=O)s2)ccc1O |  | 11.2 µM (active)
64 | CCOc1cc(/C=N/Nc2cc(C)nc3ccc(C)cc23)ccc1O | 2.65% (inactive) | 
65 | CCOC(=O)c1cccc(NC(=O)C2CCN(c3ncnc4c3nc3n4CCCCC3)CC2)c1 | 0.194% [at 0.46 µM, 0% is enzyme alone, no compound] (inactive) | 
66 | C=CC(=O)c1ccc2ccccc2c1 |  | 10 µM (active)
67 | Cc1ccc(C(=O)c2coc3ccc(O)c(CN(C)C)c23)cc1 | 2.77% (inactive) | 
68 | CCC(C)c1ccccc1NC(=O)CN(C)CC(=O)Nc1ccccc1SC (stereo not drawn) | 1.98% (inactive) | 
69 | Cc1cc(C(F)(F)F)nc(SCC(=O)Nc2nccs2)n1 | 8.51% (inactive) | 
70 | COc1ccc(N2CCN(S(=O)(=O)c3ccc4c(c3)NC(=O)C(C)C(=O)N4)CC2)cc1 (stereo not drawn) | 0.242% (inactive) | 
71 | O=c1cc(CO)oc(C(Nc2cccc(C(F)(F)F)c2)c2ccccn2)c1O (stereo not drawn) |  | 25.1 µM (active)
72 | O=C(Nc1nnc(C2=COCCO2)o1)c1ccc([N+](=O)[O-])s1 | -0.93% (inactive) | 
73 | Cc1ccc(C)c(S(=O)(=O)Nc2cc(C)on2)c1 | -1.53% (inactive) | 
74 | CC1CCN(C2=NC(=O)/C(=C/c3ccc(O)cc3)S2)CC1 | -2.26% [at 11.5 µM, 0% is enzyme alone, no compound] (inactive) | 
75 | C[N+](C)(C)CCNC(=O)c1c(O)c2c([nH]c1=O)CCCC2 | 8.74% (inactive) | 
76 | Cc1c(C=O)c2ccccc2n1CCOc1ccccc1 | 2.35% (inactive) | 
77 | CSc1ccc(S(=O)(=O)N2CCC(C(=O)NCCc3ccccc3)CC2)cc1 | 0.33% (inactive) | 
78 | CCn1cc(CN2CCC(C(=O)Nc3cccc(-c4cccc(Cl)c4)c3)CC2)c(C)n1 | -2.51% (inactive) | 

Row | SMILES | activation | Potency
79 | COC(=O)CN1C(=O)[C@H]2[C@@H](C3CC3)N3C(=O)CN(Cc4ccc(-c5ccccc5)cc4)C(=O)[C@@]3(Cc3ccccc3)[C@H]2C1=O | 2.01% (inactive) | 
80 | CCCn1c(CCNc2nc(-c3ccc(OC)cc3)cs2)nc2ccccc21 | -1.57% (inactive) | 
81 | COc1cccc(CC(=O)Nc2nc(-c3ccc(OC)c(OC)c3)cs2)c1 | 2.09% (inactive) | 
82 | Cc1cccc(NC(=S)NCCc2ccc(Cl)cc2)c1C | 0.631% (inactive) | 
83 | COc1cc(NC(=O)C2=CC(c3ccc(C)cc3)=NS(=O)(=O)N2C)cc(OC)c1OC | -11.3% (inactive) | 
84 | Fc1ccc(/C=N/Nc2nc(-c3cccnc3)nc3ccccc23)cc1 | 9.27% (inactive) | 
85 | CCN(C(=O)C1CCCN(c2nc(-c3ccc(OC)cc3)no2)C1)c1ccc(OC)cc1 (stereo not drawn) | -0.765% (inactive) | 
86 | COc1ccc(OCc2cc(C(=O)N3CCCC3)no2)c2ccccc12 | -0.176% (inactive) | 
87 | Oc1ccc(C2Nc3cccc4cccc(c34)N2)cc1 | 0% (inactive) | 
88 | CCCCC(=O)Nc1ccccc1N1CCN(c2ccc(F)cc2)CC1 | -1.04% [at 11.5 µM, 0% is enzyme alone, no compound] (inactive) | 
89 | Cc1cccc(N2CCN(C(=O)c3cccc(N4C(=O)C5C6C=CC(C6)C5C4=O)c3)CC2)c1C (stereo not drawn) | 4.01% (inactive) | 
90 | O=C(Nc1cccc(F)c1)NC1CCCc2ccccc21 (stereo not drawn) | -1.74% (inactive) | 
91 | CCC(C)C(=O)Nc1ccccc1N1CCN(c2ccc(F)cc2)CC1 (stereo not drawn) | -0.773% (inactive) | 
92 | CC(C)C(C)NC(=O)COc1nc2ccccc2nc1N(C)C1CCCCC1 (stereo not drawn) | -0.269% (inactive) | 
93 | COc1ccc(-n2nc(C(=O)NCC(=O)N3CCN(c4ccccc4OC)CC3)c3ccccc3c2=O)c(OC)c1 | -0.0302% (inactive) | 
94 | O=C(c1cc(C(=O)N2CCN(c3ccc(F)cc3)CC2)cc([N+](=O)[O-])c1)N1CCN(c2ccc(F)cc2)CC1 | 0.063% (inactive) | 
95 | O=C(N/N=C\c1cc2c(cc1Cl)OCO2)c1ccc(Br)s1 | -0.0507% (inactive) | 
96 | Cc1nc(SCC(=O)N2CCc3ccccc3C2)c2c(C)c(C)sc2n1 | 0.304% (inactive) | 
97 | COc1cc(/C=N/Nc2nc3ccccc3s2)ccc1O | 8.69% (inactive) | 
98 | CC(=O)OCCN(CCCn1c(-c2ccncc2)nc2ccccc21)c1nc(-c2ccc(C)cc2)cs1 | -0.825% (inactive) | 
99 | CC(C)c1ccc(S(=O)(=O)N2CCN(C(=O)c3ccc(N4CCCC4)c([N+](=O)[O-])c3)CC2)cc1 | 12.8% (inactive) | 
100 | O=c1c2ccccc2nc(CSc2nnnn2-c2ccccc2)n1-c1ccccc1 | 1.59% (inactive) | 
101 | CCC(C)(C)NC(=O)C(c1ccc(O)cc1)N(Cc1ccco1)C(=O)CCC(=O)Nc1ccccn1 (stereo not drawn) | -2.21% (inactive) | 
102 | Cc1cc2c(cc1S(=O)(=O)NCc1ccc(Cl)cc1)OCC(=O)N2 | 9.78% (inactive) | 
103 | O=C(C1CCC(=O)N(C2CC2)C1)N1CCN(c2ccc(Cl)cc2)CC1 (stereo not drawn) | 6.03% (inactive) | 
